Results from PubChem BioAssay.
Values joined by “and” are separate entries in the source; they are usually repeats but may differ in a detail not shown here. Equal entries are not always repeated. Active and inactive are the calls of the source.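 How the source made its calls, unless noted: active means inhibition at or above 50% at 10 µM; inactive means inhibition below 50%.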

Assay: blockers of RIG-like receptor reporter activation – cell-based, Sendai virus stimulus, luciferase, 10K MLSCN set, TLR/RLR signaling modifier project, primary screen (AID 602276);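 further: firefly luciferase from ISG56 promoter only with Renilla not read in this screen; 0% = Sendai virus plus DMSO and 100% = medium plus DMSO without virus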
Conditions: HEK293 RL24 IRF3 luciferase reporter, at 10 µM, hits give high values

inhibition, inactive:
N#CC1=C(N)N(c2ccccc2)C(c2ccccc2)C1(C#N)C#N (centres undefined) 16.9%, CC(C)NCC(O)COc1cccc2[nH]ccc12 (centres undefined) -0.334%, COCc1cc(=O)[nH]c(Nc2nc3ccccc3o2)n1 -29.5%, O=C(O)c1cc(=O)cc(C(=O)O)[nH]1 13.7%, Cc1cc(C)n(S(=O)(=O)Cc2ccccc2)n1 15%, Cn1c(Cl)cnc1C1CC(=O)c2cc(Cl)ccc2O1 (centres undefined) 16.5%, CCOC(=O)CC(C#N)c1cn(C)c2ccccc12 (centres undefined) 21.5%, CCCC(=O)Nc1ccc(OCC(O)CNC(C)C)c(C(C)=O)c1 (centres undefined) 8.12%, CC1(C)SC2[C@H](NC(=O)C(NC(=O)N3CCNC3=O)c3ccccc3)C(=O)N2C1C(=O)O (some centres undefined) 3.1%, CCOC(=O)C1=C(CSc2nc(C)cc(C)c2C#N)OC(N)=C(C#N)C1c1cccs1 (centres undefined) 13.2%, Cc1ccc(N(CC2=NCCN2)c2cccc(O)c2)cc1 0.917% and -3.85%, Cc1cc(NS(=O)(=O)c2ccc(N)cc2)no1 19.8%, O=c1cc(NCc2ccccc2)nc2n1CCCS2 -14.4%, COc1ccc2c(C)nc(Nc3nc(C)cc(C)n3)nc2c1 14%, Fc1cc(F)c(F)c(SCCc2ccncc2)c1F 7%, CN1CCN(C2=Nc3ccccc3Oc3ccc(Cl)cc32)CC1 13.8%, Cc1cnc(NC(=O)C2=C(O)c3ccccc3S(=O)(=O)N2C)s1 15.5%, COc1cccc2c1C(=O)c1c(O)c3c(c(O)c1C2=O)C[C@@](O)(C(=O)CO)C[C@@H]3O[C@H]1C[C@H](N)[C@H](O)[C@H](C)O1 -38.5%, O=S(=O)(c1cccc2cnccc12)N1CCCNCC1 18.3%, CC(C)Cc1ccc(C(C)C(=O)O)cc1 (centres undefined) -8.48%, C[C@H](CS)C(=O)N1CCC[C@H]1C(=O)O -6.06%, COC(=O)C1=C(C)NC(C)=C(C(=O)OC)C1c1ccccc1[N+](=O)[O-] 12.4%, O=C(c1ccc2c(c1)OCCO2)N1CCCCC1 8.03%, Nc1ccc(S(=O)(=O)Nc2ncccn2)cc1 15.1%, COc1ccccc1C1C(C#N)=C(N)Oc2cc(C)n(Cc3ccccn3)c(=O)c21 (centres undefined) -7.32%, CC(=O)O[C@H]1C(=O)[C@]2(C)[C@H]([C@H](OC(=O)c3ccccc3)[C@]3(O)C[C@H](OC(=O)[C@H](O)[C@@H](NC(=O)c4ccccc4)c4ccccc4)C(C)=C1C3(C)C)[C@]1(OC(C)=O)CO[C@@H]1C[C@@H]2O 17.7%, CCC(=O)O[C@@H]1CC(=O)O[C@H](C)CC=CC=C[C@@H](O)[C@H](C)C[C@H](CC=O)[C@H](O[C@H]2O[C@H](C)[C@@H](O[C@H]3C[C@@](C)(O)[C@@H](OC(=O)CC)[C@H](C)O3)[C@H](N(C)C)[C@H]2O)[C@H]1OC -13.3%, CCCn1c(=O)[nH]c(=O)c2[nH]cnc21 18.8%, CC[N+](C)(C)Cc1ccccc1Br 19.3%, COC(=O)c1cc(=O)n2c(-c3ccc(OC)cc3)csc2n1 18.2%, COc1ccccc1OCC(O)COC(N)=O (centres undefined) 9.33%, COc1cc2nc(N3CCN(C(=O)c4ccco4)CC3)nc(N)c2cc1OC -4.12%, Cc1nnc(SCC2=C(C(=O)O)N3C(=O)[C@@H](NC(=O)Cn4cnnn4)[C@H]3SC2)s1 9.64%, Clc1ccc2c(c1)C(N1CCNCC1)=Nc1ccccc1O2 1.94%, CC1(C)S[C@@H]2[C@H](NC(=O)[C@H](C(=O)O)c3ccsc3)C(=O)N2[C@H]1C(=O)O 12.3%, O=C(O)c1cc(=O)c2c(OCC(O)COc3cccc4oc(C(=O)O)cc(=O)c34)cccc2o1 13.2%, CC[C@H]1OC(=O)C[C@@H](O)[C@H](C)[C@@H](O[C@@H]2O[C@H](C)C[C@H](N(C)C)[C@H]2O)[C@@H](CC=O)C[C@@H](C)C(=O)C=C[C@]2(C)O[C@H]2[C@@H]1C 6.6%, O=C(O)CCNC(=O)c1ccccc1 -13.3%, CC[C@H](C)C(=O)O[C@H]1C[C@@H](C)C=C2C=C[C@H](C)[C@H](CC[C@@H]3C[C@@H](O)CC(=O)O3)[C@H]21 -4.78%, Cc1ccc(C2C3CN(C(C)C)CC=C3C(C#N)=C(N)C2(C#N)C#N)cc1 (centres undefined) 22.9%

Assay: TLR3 IRF3 reporter activation blockers – cell-based, poly I:C stimulus, luciferase, 10K MLSCN set, primary screen (AID 602277;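 active means inhibition of the reporter signal at or above 50%; inactive means inhibition below 50%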)
Conditions: HEK293-TLR3 RL24 IRF3 luciferase reporter, at 10 µM, hits give high values

inhibition, active:
COc1cccc2c1C(=O)c1c(O)c3c(c(O)c1C2=O)C[C@@](O)(C(=O)CO)C[C@@H]3O[C@H]1C[C@H](N)[C@H](O)[C@H](C)O1 101%, CC[C@H]1OC(=O)C[C@@H](O)[C@H](C)[C@@H](O[C@@H]2O[C@H](C)C[C@H](N(C)C)[C@H]2O)[C@@H](CC=O)C[C@@H](C)C(=O)C=C[C@]2(C)O[C@H]2[C@@H]1C 61.9%

inhibition, inactive:
N#CC1=C(N)N(c2ccccc2)C(c2ccccc2)C1(C#N)C#N (centres undefined) 17.3%, CC(C)NCC(O)COc1cccc2[nH]ccc12 (centres undefined) 29.8%, COCc1cc(=O)[nH]c(Nc2nc3ccccc3o2)n1 -80.2%, O=C(O)c1cc(=O)cc(C(=O)O)[nH]1 20.1%, Cc1cc(C)n(S(=O)(=O)Cc2ccccc2)n1 14.8%, Cn1c(Cl)cnc1C1CC(=O)c2cc(Cl)ccc2O1 (centres undefined) 35%, CCOC(=O)CC(C#N)c1cn(C)c2ccccc12 (centres undefined) 28.2%, CCCC(=O)Nc1ccc(OCC(O)CNC(C)C)c(C(C)=O)c1 (centres undefined) 27.1%, CC1(C)SC2[C@H](NC(=O)C(NC(=O)N3CCNC3=O)c3ccccc3)C(=O)N2C1C(=O)O (some centres undefined) 37.2%, CCOC(=O)C1=C(CSc2nc(C)cc(C)c2C#N)OC(N)=C(C#N)C1c1cccs1 (centres undefined) 23.4%, Cc1ccc(N(CC2=NCCN2)c2cccc(O)c2)cc1 21.2% and 12.9%, Cc1cc(NS(=O)(=O)c2ccc(N)cc2)no1 31.9%, O=c1cc(NCc2ccccc2)nc2n1CCCS2 -33.9%, COc1ccc2c(C)nc(Nc3nc(C)cc(C)n3)nc2c1 20%, Fc1cc(F)c(F)c(SCCc2ccncc2)c1F -1.64%, CN1CCN(C2=Nc3ccccc3Oc3ccc(Cl)cc32)CC1 41.9%, Cc1cnc(NC(=O)C2=C(O)c3ccccc3S(=O)(=O)N2C)s1 32.8%, O=S(=O)(c1cccc2cnccc12)N1CCCNCC1 29.9%, CC(C)Cc1ccc(C(C)C(=O)O)cc1 (centres undefined) -4.09%, C[C@H](CS)C(=O)N1CCC[C@H]1C(=O)O 12.3%, COC(=O)C1=C(C)NC(C)=C(C(=O)OC)C1c1ccccc1[N+](=O)[O-] 13.4%, O=C(c1ccc2c(c1)OCCO2)N1CCCCC1 18.3%, COc1ccccc1C1C(C#N)=C(N)Oc2cc(C)n(Cc3ccccn3)c(=O)c21 (centres undefined) 4.86%, CC(=O)O[C@H]1C(=O)[C@]2(C)[C@H]([C@H](OC(=O)c3ccccc3)[C@]3(O)C[C@H](OC(=O)[C@H](O)[C@@H](NC(=O)c4ccccc4)c4ccccc4)C(C)=C1C3(C)C)[C@]1(OC(C)=O)CO[C@@H]1C[C@@H]2O 44.3%, CCC(=O)O[C@@H]1CC(=O)O[C@H](C)CC=CC=C[C@@H](O)[C@H](C)C[C@H](CC=O)[C@H](O[C@H]2O[C@H](C)[C@@H](O[C@H]3C[C@@](C)(O)[C@@H](OC(=O)CC)[C@H](C)O3)[C@H](N(C)C)[C@H]2O)[C@H]1OC -27.4%, CCCn1c(=O)[nH]c(=O)c2[nH]cnc21 33.6%, CC[N+](C)(C)Cc1ccccc1Br 30.2%, COC(=O)c1cc(=O)n2c(-c3ccc(OC)cc3)csc2n1 19.9%, COc1ccccc1OCC(O)COC(N)=O (centres undefined) 35.1%, COc1cc2nc(N3CCN(C(=O)c4ccco4)CC3)nc(N)c2cc1OC 19.3%, Cc1nnc(SCC2=C(C(=O)O)N3C(=O)[C@@H](NC(=O)Cn4cnnn4)[C@H]3SC2)s1 21.6%, Clc1ccc2c(c1)C(N1CCNCC1)=Nc1ccccc1O2 23.6%, CC1(C)S[C@@H]2[C@H](NC(=O)[C@H](C(=O)O)c3ccsc3)C(=O)N2[C@H]1C(=O)O 36.3%, O=C(O)c1cc(=O)c2c(OCC(O)COc3cccc4oc(C(=O)O)cc(=O)c34)cccc2o1 13.9%, O=C(O)CCNC(=O)c1ccccc1 -8.8%, CC[C@H](C)C(=O)O[C@H]1C[C@@H](C)C=C2C=C[C@H](C)[C@H](CC[C@@H]3C[C@@H](O)CC(=O)O3)[C@H]21 49.1%, Cc1ccc(C2C3CN(C(C)C)CC=C3C(C#N)=C(N)C2(C#N)C#N)cc1 (centres undefined) 22.3%
